Compound activity: PubChem, several laboratories
Most compounds without a hit are left out; they make up all but 0.5% or so of the library.
E coli growth-1: inhibitors of Escherichia coli growth. OD600, 23 h; active compounds read low. OD600 absorbance (concentration not given with the values). 330,000 compounds, 0.21% hits;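 active = OD600 absorbance below the run mean of sample wells minus 3.6 SD, in any replicate, cut at about 0.56 in these data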
AddAB inh: less growth of phage-infected E. coli with AddAB | E. coli expressing H. pylori AddAB, absorbance growth | inhibition, % at 11.9 µM | 330,000 compounds, 0.29% hits; in the data active = inhibition above about 12%;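 note: 0% = vehicle wells of infected cells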
phage Ecoli inh: E. coli growth loss with phage present | 360,000 compounds, 0.26% hits | growth absorbance | inhibition, % at 11.9 µM; in the data active = inhibition above about 11%
Tat export inh: inhibitors of E. coli Tat protein transport; E. coli MC4100 TorA-mCherry Tat export, fluorescence; inhibition, % at 10 µM; 340,000 compounds, 0.036% hits; AID 488895;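 active = mean replicate inhibition at least 50% and at least half of replicates individually reaching 50%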;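 note: exported cargo escapes ClpAP degradation while cytoplasmic cargo is degraded and loses fluorescence; 0% = median of neutral control wells and 100% = median of NaSCN control wells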
E coli growth-2: counter-screen for AddAB inhibitors: E. coli growth inhibition; 330,000 compounds, 0.27% hits; inhibition, % at 11.9 µM; E. coli V3065 growth, OD600 absorbance, 18 h; AID 449728;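 active = inhibition above the campaign's mean inhibition across all tested compounds plus 3 SD, cut at about 9.9% in these data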;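 note: uninfected addAB+ strain grown without phage in ampicillin broth; 0% = DMSO wells and 100% = ciprofloxacin 0.95 µg/ml wells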
RecBCD conf: confirmation: growth loss of phage-infected RecBCD+ E. coli (RecBCD inhibitor screen). inhibition, % at 11.9 µM. E. coli V66 + T4 2- phage, growth OD. 890 compounds, 45% hits. shares compounds with phage Ecoli inh;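 active = mean inhibition over triplicates exceeding the hit threshold derived in the original primary screen, cut at about 11% in these data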
Ecoli viability: inhibits E. coli viability, flagging RecBCD hits as nonselective. shares compounds with phage Ecoli inh. absorbance (OD) growth. inhibition, % at 11.9 µM. 890 compounds, 29% hits. AID 651983; in the data active = inhibition above about 20%;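 note: E. coli strain V66 grown with compound alone and no phage infection; 0% = bacteria with DMSO vehicle only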
AddAB phage OD: growth loss of phage-infected AddAB E. coli, RecBCD counter-screen | AID 651984 | E. coli expressing H. pylori AddAB + T4 phage, OD growth; gene 2 mutant T4, recBCD-deleted host | shares compounds with phage Ecoli inh | 890 compounds, 45% hits | inhibition, % at 11.9 µM;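 active = mean inhibition above the solvent-only control wells' mean plus 3 SD, cut at about 22% in these data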;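 note: higher means less bacterial growth from phage killing when AddAB is blocked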
An asterisk follows results filed as active.

Results for NC(=O)c1ccsc1NC(=O)CN1C(=O)NC2(CCCC2)C1=O ?
E coli growth-1: 0.72; AddAB inh: -4; phage Ecoli inh: 2; Tat export inh: -13; E coli growth-2: -2

Results for COC(=O)C1(F)C(=O)NC(=O)NC1OC (configuration not stated) ?
phage Ecoli inh: 23*; RecBCD conf: 27*; Ecoli viability: 16; AddAB phage OD: 47*

Results for CN(C)c1ccc(C=c2c3ccccc3n3c2c2c([n+]3C)CCCC2)cc1 ?
phage Ecoli inh: 62*; Tat export inh: 14; RecBCD conf: 72*; Ecoli viability: 97*; AddAB phage OD: 101*

What do the screens show for `NS(=O)(=O)c1ccc(CCNC(=O)CC(NC(=O)c2ccccc2Cl)c2ccccc2)cc1` (configuration not stated)?
E coli growth-1: 0.67; AddAB inh: -2; phage Ecoli inh: 15*; Tat export inh: 2; E coli growth-2: -2; RecBCD conf: -1; Ecoli viability: 0; AddAB phage OD: 5

What do the screens show for `O=C(/C=C/c1ccccc1)c1cc(Br)ccc(=O)c1O`?
E coli growth-1: 0.71; AddAB inh: 9; phage Ecoli inh: 27*; Tat export inh: -10; E coli growth-2: 10*; RecBCD conf: 16*; Ecoli viability: 22*; AddAB phage OD: 6

How did COC(=O)c1ccc(NC(=O)Nc2ccc(F)c(Cl)c2)cc1 do in these assays?
E coli growth-1: 0.6; AddAB inh: 9; phage Ecoli inh: 12*; Tat export inh: -5; E coli growth-2: 10*; RecBCD conf: 5; Ecoli viability: 5; AddAB phage OD: 9

What do the screens show for `Cc1ccc(NC(=O)Nc2ccc(F)cc2)cc1Cl`?
E coli growth-1: 0.64; AddAB inh: 7; phage Ecoli inh: 12*; Tat export inh: 19; E coli growth-2: 5; RecBCD conf: 5; Ecoli viability: 5; AddAB phage OD: 0

How did OC(c1cccc(F)c1)c1ncc(-c2ccc3ccccc3c2)[nH]1 (configuration not stated) do in these assays?
phage Ecoli inh: 2

What do the screens show for `COc1ccccc1NC(=S)NC(NC(=O)c1ccco1)C(Cl)(Cl)Cl` (configuration not stated)?
E coli growth-1: 0.64; AddAB inh: 11; phage Ecoli inh: 11*; Tat export inh: -23; E coli growth-2: 8; RecBCD conf: 2; Ecoli viability: 4; AddAB phage OD: 7

Results for O=C(NCCCn1ccnc1)c1ccccc1NS(=O)(=O)c1ccc(F)c(F)c1 ?
E coli growth-1: 0.72; AddAB inh: 2; phage Ecoli inh: 3; Tat export inh: 3; E coli growth-2: 1

Results for CCOCCCNc1ncnc2c1[nH]c1ccccc12 ?
E coli growth-1: 0.69; AddAB inh: 3; phage Ecoli inh: 2; Tat export inh: -1; E coli growth-2: 2

What do the screens show for `CC(=O)C1=CCC(c2ccc(Br)cc2)N(S(=O)(=O)c2ccc(C)cc2)C1` (configuration not stated)?
phage Ecoli inh: 3

Results for COc1cccc(N=Nc2ccc3cccnc3c2O)c1 ?
E coli growth-1: 0.71; AddAB inh: 7; phage Ecoli inh: 14*; Tat export inh: -5; E coli growth-2: 15*; RecBCD conf: 6; Ecoli viability: 10; AddAB phage OD: 6

How did O=C(NCCc1ccc(F)cc1)Nc1ccc([N+](=O)[O-])cc1 do in these assays?
E coli growth-1: 0.55; phage Ecoli inh: 7; Tat export inh: 0

Results for NCC1OC(OC2C(N)CC(N)C(OC3OC(CO)C(O)C(N)C3O)C2O)C(N)CC1O (configuration not stated) ?
E coli growth-1: 0.68

How did COc1ccc(OC)c(C(=O)Cn2nnc(-c3ccc(N4CCOCC4)cc3)n2)c1 do in these assays?
E coli growth-1: 0.75; AddAB inh: 0; phage Ecoli inh: 12*; Tat export inh: -5; E coli growth-2: 0; RecBCD conf: -1; Ecoli viability: -2; AddAB phage OD: 3

What do the screens show for `CC(=O)c1ccc(NC(=O)c2ccc([N+](=O)[O-])o2)cc1`?
E coli growth-1: 0.47*; phage Ecoli inh: 17*; Tat export inh: 1; RecBCD conf: 11*; Ecoli viability: 14; AddAB phage OD: 66*

Results for Cc1cc(N2C(=O)NC(=O)CC2C)c(C)cc1C(C)C (configuration not stated) ?
E coli growth-1: 0.7; AddAB inh: -3; phage Ecoli inh: 2; Tat export inh: -3; E coli growth-2: 0

What do the screens show for `CCc1ccc(NC(=O)NNC(=O)c2ccc3ccccc3c2O)cc1`?
E coli growth-1: 0.7; phage Ecoli inh: 13*; Tat export inh: -7; RecBCD conf: 9; Ecoli viability: 10; AddAB phage OD: 9
